Among the test systems are NCI-H23 lung; NCI-H226 lung; NCI-H322M lung; HOP-62 NSCLC; NCI-H460 lung; HOP-92 NSCLC; NCI-H522 lung; A549/ATCC NSCLC; 786-0 renal; COLO 205 colon.
What all share (assay): NCI-60 one-dose screen, 48 h (100 = growth as untreated, 0 = no growth, -100 = all killed)
Holding throughout (settings): 10 µM unless noted

Each structure is given as a SMILES string. This is part of a sample that, as a whole, favours compounds with a hit. Of some 83,000 tested, about 20% had one in any assay.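 96-well plates, one dose, 48 hours. Percent growth reported; active if below 10.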 Values without a mark were called inactive. Active and inactive are the calls of the source.

Consider `O=C(N=Nc1c(O)[nH]c2ccc(Cl)cc12)c1ccc2nc(-c3ccc(Cl)cc3)[nH]c2c1`, for which the growth was -71.5% (active) in the experiment with NCI-H23 lung; 51.1% with NCI-H226 lung; 31.4% in the experiment with NCI-H322M lung; -37.9% (active) in the experiment with HOP-62 NSCLC; 11.8% in the experiment on NCI-H460 lung; -0.983% (active) in the experiment on HOP-92 NSCLC. The growth with NCI-H522 lung is -26.9% (active); in the experiment on A549/ATCC NSCLC, 41.5%; in the experiment with 786-0 renal, -72.6% (active); in the experiment with COLO 205 colon, -17.6% (active).
For `COc1ccc([C@H]2C(C(=O)c3ccc(Cl)cc3)C3(N[C@@H]2c2ccccc2)C(=O)Nc2ccccc23)cc1` (stereo not given in full), the growth is 21.2% in the experiment with NCI-H23 lung; 24.9% in the experiment with NCI-H226 lung; 54.5% in the experiment on NCI-H322M lung; 51% in the experiment with HOP-62 NSCLC; 18.3% in the experiment with NCI-H460 lung; 23% in the experiment on HOP-92 NSCLC. The growth with NCI-H522 lung is 29.5%; with A549/ATCC NSCLC, 31%; in the experiment with 786-0 renal it was 28.4%; in the experiment on COLO 205 colon, -6.01% (active).
In the case of `CCCCCCCOc1ccc(S(=O)(=O)Nc2ccc(C)c(F)c2C(=O)O)cc1`, the growth in the experiment on NCI-H23 lung is 93.2%; in the experiment on NCI-H226 lung, 88%; with NCI-H322M lung it was 100%; in the experiment on HOP-62 NSCLC, 98%; in the experiment on NCI-H460 lung it was 102%; in the experiment with HOP-92 NSCLC, 8.57% (active). Further, the growth was 84.3% with NCI-H522 lung, 103% in the experiment with A549/ATCC NSCLC, 95% in the experiment with 786-0 renal and 122% in the experiment on COLO 205 colon.
With `O=C1/C(=C/c2cccc3c2OCO3)Cc2c(F)cc(Br)cc21`, the growth in the experiment on NCI-H23 lung was 97.2%; in the experiment with NCI-H226 lung, 106%; in the experiment with NCI-H322M lung, 113%; in the experiment on HOP-62 NSCLC, 109%; with NCI-H460 lung, 117%; in the experiment on HOP-92 NSCLC, 123%. The growth in the experiment with NCI-H522 lung was 104%; in the experiment on A549/ATCC NSCLC, 111%; in the experiment on 786-0 renal it was 107%; in the experiment with COLO 205 colon it was 128%.
In the case of `OCCn1cc(-c2nc3ccc4[nH]ncc4c3c3c2CCCC3)cn1`, the growth was 43.1% with NCI-H23 lung; 17.9% with NCI-H226 lung; 68.5% in the experiment on NCI-H322M lung; 57.7% in the experiment on HOP-62 NSCLC; 20% in the experiment with NCI-H460 lung; 51.8% in the experiment on HOP-92 NSCLC. Moreover, the growth in the experiment with NCI-H522 lung is 38.9%; with A549/ATCC NSCLC it was 26.6%; in the experiment with 786-0 renal, 43.1%; in the experiment on COLO 205 colon it was 32.8%.
Take `COc1ccc(NC(=O)Cn2c(/C=C/c3ccc([N+](=O)[O-])cc3)nc3ccccc3c2=O)cc1`: the growth was 34.9% in the experiment with NCI-H23 lung; 21.2% in the experiment with NCI-H226 lung; 70.2% in the experiment with NCI-H322M lung; 33.2% in the experiment on HOP-62 NSCLC; 42.3% in the experiment on NCI-H460 lung; -12% (active) in the experiment on HOP-92 NSCLC. Besides, the growth was 73% with NCI-H522 lung, 75.9% with A549/ATCC NSCLC, 9.31% (active) with 786-0 renal and 85.3% in the experiment with COLO 205 colon.
Take `O=C(N/N=C/c1ccsc1)c1[nH]c2ccc(Br)cc2c1-c1ccccc1`: the growth in the experiment with NCI-H23 lung is -78% (active); in the experiment with NCI-H226 lung it was -49.5% (active); in the experiment on NCI-H322M lung, -7.27% (active); in the experiment on HOP-62 NSCLC, -64.7% (active); in the experiment on NCI-H460 lung, -72.5% (active); in the experiment on HOP-92 NSCLC it was -50.5% (active). The growth in the experiment on NCI-H522 lung was -70.9% (active); with A549/ATCC NSCLC, 3.43% (active); with 786-0 renal, -60.8% (active); with COLO 205 colon it was -63.1% (active).
On to `COc1cc(/C=C/C(=O)c2ccc(S(=O)(=O)NCCNc3nc(N(C)C)nc(N4CCOCC4)n3)cc2)cc(OC)c1OC`, for which the growth with NCI-H23 lung was 3.66% (active); in the experiment with NCI-H226 lung, 11.5%; in the experiment on NCI-H322M lung, 57.2%; with HOP-62 NSCLC, -19.1% (active); in the experiment on NCI-H460 lung it was -100% (active); in the experiment with HOP-92 NSCLC, 50.1%. Also, the growth in the experiment with NCI-H522 lung was -100% (active); in the experiment on A549/ATCC NSCLC, 26.5%; with 786-0 renal, -65.1% (active); in the experiment with COLO 205 colon, 28.3%.
For the compound `O=C(Cn1c(-c2ccccc2)nc2ccccc21)N=Nc1c(O)[nH]c2ccc(Br)cc12`, the growth with NCI-H23 lung is 3.3% (active); with NCI-H226 lung it was -59.9% (active); in the experiment on NCI-H322M lung, -6.14% (active); with HOP-62 NSCLC, -68.1% (active); in the experiment with NCI-H460 lung, -29.9% (active); in the experiment on HOP-92 NSCLC, -60.6% (active). For the same compound, the growth is 29.5% with NCI-H522 lung, 8.52% (active) in the experiment on A549/ATCC NSCLC, -56.2% (active) in the experiment on 786-0 renal and -66.9% (active) in the experiment on COLO 205 colon.
For the compound `Nc1cc(-c2c[nH]c3ccc(Cl)cc23)nc2cc(-c3c[nH]c4ccccc34)nn12`, the growth in the experiment on NCI-H23 lung was -56% (active); in the experiment on NCI-H226 lung it was 35.5%; with NCI-H322M lung, 5.87% (active); in the experiment on HOP-62 NSCLC, -48% (active); with NCI-H460 lung, -65.9% (active); in the experiment with HOP-92 NSCLC it was -22.8% (active). In addition, the growth with NCI-H522 lung is -75% (active); in the experiment on A549/ATCC NSCLC, -8.14% (active); with 786-0 renal, -52.1% (active); in the experiment on COLO 205 colon it was -86% (active).
`CC1CCc2c(sc3nc(SCC(=O)c4cccc([N+](=O)[O-])c4)n(-c4ccccc4)c(=O)c23)C1` (stereo not given): the growth is 47.4% in the experiment on NCI-H23 lung; 66.6% in the experiment on NCI-H226 lung; 97.9% in the experiment with NCI-H322M lung; 77.7% in the experiment on HOP-62 NSCLC; 97.1% with NCI-H460 lung; 85.5% in the experiment with HOP-92 NSCLC. For the same compound, the growth is 54.3% in the experiment on NCI-H522 lung, 89.7% with A549/ATCC NSCLC, 56.6% with 786-0 renal and 106% with COLO 205 colon.
With `CCOc1ccccc1NC(=O)N/C(N)=N/c1nc2ccccc2s1`, the growth with NCI-H23 lung is 12.6%; with NCI-H226 lung, 33.9%; in the experiment on NCI-H322M lung it was 35.9%; in the experiment with HOP-62 NSCLC it was 33.6%; in the experiment with NCI-H460 lung, 6.47% (active); in the experiment on HOP-92 NSCLC, -13.4% (active). Further, the growth in the experiment on NCI-H522 lung was -39.8% (active); with A549/ATCC NSCLC, 13.6%; with 786-0 renal, 12.9%; in the experiment on COLO 205 colon, -78.1% (active).
As for `C#CCCCNCCNc1ccnc2cc(Cl)ccc12`, the growth in the experiment with NCI-H23 lung is 72.7%; in the experiment on NCI-H226 lung it was 70.7%; in the experiment with NCI-H322M lung, 92%; in the experiment with HOP-62 NSCLC it was 79.1%; in the experiment on NCI-H460 lung it was 83.2%; in the experiment with HOP-92 NSCLC, 53.4%. In addition, the growth is 41.1% in the experiment with NCI-H522 lung, 84.3% with A549/ATCC NSCLC, 58.8% with 786-0 renal and 10.7% in the experiment with COLO 205 colon.

Values taken from PubChem BioAssay (NCI).
